Most compounds without a hit are left out; they make up all but 19% or so of the library.
TDP1 block – TDP1 (human) enzyme inhibition | Q9NUW8 | recombinant TDP1, AlphaScreen DNA substrate cleavage | Potency, µM (series often up to 130 µM), without a hit: at the top dose activity change, negative = inhibition, most hits filed as inhibitors | 350,000 tested, 0.28% active; further: nearly all actives have a fitted effect of over 40% in size
Target sequence (Q9NUW8 whole entry, looked up): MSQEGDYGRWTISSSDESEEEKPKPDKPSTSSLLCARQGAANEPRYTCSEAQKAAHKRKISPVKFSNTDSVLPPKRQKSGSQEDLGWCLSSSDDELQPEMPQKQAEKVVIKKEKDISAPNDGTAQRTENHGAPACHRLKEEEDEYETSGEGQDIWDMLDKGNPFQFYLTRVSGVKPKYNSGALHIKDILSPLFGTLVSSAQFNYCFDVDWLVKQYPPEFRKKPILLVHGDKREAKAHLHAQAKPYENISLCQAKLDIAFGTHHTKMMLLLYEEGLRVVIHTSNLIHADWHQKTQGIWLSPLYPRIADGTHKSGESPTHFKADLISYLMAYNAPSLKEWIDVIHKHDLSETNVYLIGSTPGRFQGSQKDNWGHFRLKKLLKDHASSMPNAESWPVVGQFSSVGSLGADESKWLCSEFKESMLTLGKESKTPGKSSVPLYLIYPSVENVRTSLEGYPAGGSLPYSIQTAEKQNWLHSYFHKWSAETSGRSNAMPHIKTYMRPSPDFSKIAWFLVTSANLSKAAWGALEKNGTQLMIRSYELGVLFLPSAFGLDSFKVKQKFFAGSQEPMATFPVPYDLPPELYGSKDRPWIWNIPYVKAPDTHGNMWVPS
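Recombinant human Tdp1 (E. coli-expressed, 1 nM final) preincubated with compounds 15 min at room temperature, then 5'-biotin/3'-phosphotyrosine-FITC DNA substrate (15 nM final) added for 5 min. AlphaScreen beads (10 ug/ml final) added 10 min; cleavage lowers signal.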
TDP1 cell noCPT – qHTS for Inhibitors of human tyrosyl-DNA phosphodiesterase 1 (TDP1): qHTS in cells in absence of CPT; DT40 Tdp1-/- hTDP1 cells, no CPT, ATP luminescence, 48 h; Potency, µM (doses to about 46.2 µM), for the others: at the top dose activity change, negative = growth inhibition, usual class: inhibitors; 420,000 tested, 15% active; AID 686978, 2013; further: nearly all actives have a fitted effect of over 55% in size
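Compound effects on proliferation are scored in DT40 Tdp1-/-;hTDP1 cells in the absence of CPT. ATP levels (CellTiter-Glo luminescence) are recorded after a ≥48 hr, 37 °C incubation.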
DT40 TDP1 CPT – DT40-hTDP1 cell growth loss with CPT | chicken DT40 Tdp1-/-;hTDP1 cells + 20 nM CPT, ATP luminescence, 48 h | AID 686979 | 420,000 tested, 12% active | Potency, µM (series often up to 46.2 µM), inactives show top-dose activity change, negative = growth inhibition, actives largely listed as inhibitors; further: nearly all actives have a fitted effect of over 55% in size
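Chicken DT40 Tdp1-/- cells stably complemented with human TDP1 were seeded at 400 cells/well in medium containing 20 nM camptothecin, exposed to pin-transferred compounds, and grown at 37 °C for at least 48 hr. Viability was read as ATP luminescence.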
RORg inh – ROR gamma (mouse) transcription inhibition; P51450; Drosophila S2 Gal4-RORgamma UAS-luciferase reporter, 20 h; 310,000 tested, 5.4% active; Potency, µM (doses to about 53.6 µM), for inactives: top-dose activity change, negative = inhibition, most hits filed as inhibitors; further: nearly all actives have a fitted effect of over 60% in size
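Drosophila S2 cells stably expressing Gal4-DBD/mouse RORγ fusion under metallothionein promoter plus UAS-luciferase; compound 1 h, then 700 uM CuSO4 induction for 20 h at ambient temperature; inhibition read as reduced luminescence.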
VP16 counter – Gal4-VP16 reporter inhibition counter-screen; Drosophila S2 Gal4-VP16 UAS-luciferase, luminescence, 20 h; Potency, µM (titrated, usually from 53.6 µM), without a hit: top-dose activity, negative = inhibition, most hits filed as inhibitors; 310,000 tested, 3.5% active; AID 2546;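 further: Gal4-VP16 expression switched on by copper sulfate through the metallothionein promoter; nearly all actives have a fitted effect of over 50% in size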
Starred values were filed as active, the others as inactive; ? = inconclusive; / = not tested or not shown; [ ] = another dose, or the depositor's remark. The call rests on the fitted dose curve; in most records, active means well fitted curve in the direction sought with a large enough effect; inconclusive means small, poorly fitted or top-dose-only effect, or another doubt; inactive means no such curve, though single readings can be large; an effect the other way counts as inactive or inconclusive. On the % scale 0 is the no-effect control and ±100 the full control effect; potency means the concentration at half of the fitted maximal effect.

SMILES	TDP1 block	TDP1 cell noCPT	DT40 TDP1 CPT	RORg inh	VP16 counter
CN(CC(=O)NCc1ccc(F)cc1)Cc1ccc(Br)cc1	-0.3%	?	-28.8%	29.1%	-1.2%
CCOc1cc(/C=C2\C(=O)N(c3cccc(C(F)(F)F)c3)C(=O)c3ccccc32)ccc1O	2.6%	?	?	9.1%	?
Cc1ccc(SCCN2CCC(C)CCC2=O)cc1 (stereo not given)	/	?	-19.6%	-15.8%	11.1%
O=S(=O)(NCCc1csc2nc(-c3ccc(F)cc3)nn12)c1ccc2c(c1)OCCO2	2.6%	23.1µM*	16.4µM*	/	/
O=C(COc1ccc(S(=O)(=O)NC2CCCC2)cc1)N1CCCCCC1	7.7%	-21.4%	1.7%	-16.5%	1.0%
Cc1ccc2nc(Nc3nc(C)cc(C(F)(F)F)n3)nc(C)c2c1	-2.1%	?	7.7%	-23.0%	?
CCOC(=O)c1c(NC(=O)Cn2c(=O)oc3ccccc32)oc(C)c1C(C)=O	2.4%	-1.6%	1.3%	1.6%	1.7%
COc1cc(C(=O)NC2CCN(Cc3ccccc3)CC2)cc(Cl)c1OC	/	?	?	16.1%	8.5%
O=C(CSC1=Nc2ccccc2N=C(c2ccc(F)cc2)C1)NCc1ccc(F)cc1	7.7%	-19.5%	?	/	/
CC(C)CNS(=O)(=O)c1cc(C(=O)N2CC(C)OC(C)C2)c(Cl)cc1Cl (stereo not given)	1.5%	23.1µM*	?	-3.6%	0.2%
N#Cc1ccccc1NS(=O)(=O)c1ccc(N2CCCCS2(=O)=O)cc1	-1.2%	-3.8%	-4.5%	/	/
COc1ccc(CCN=Cc2ccccc2O)cc1OC	2.9%	-22.2%	-10.0%	10.6%	3.6%
Cc1ccc(C)c(N2CCN(C(=O)Cn3ncc4c([nH]c5ccc(C)cc54)c3=O)CC2)c1	1.2%	13µM*	14.6µM*	13.9%	-10.9%
COc1cc(C(=O)NC(c2ccccc2)c2ccccc2)cc(Cl)c1OC	0.0%	-22.7%	-4.3%	15.3%	-22.1%
COc1ccc(CNC(=O)[C@H](C)N2C(=O)N3CCc4c([nH]c5ccccc45)[C@@]3(C)C2=O)cc1OC	/	4.11µM*	2.59µM*	-12.2%	-20.3%
CCOc1ccc(NC(=O)C2CCN(c3nnc(-n4c(C)ccc4C)s3)CC2)cc1	-2.5%	13µM*	23.1µM*	/	/
O=C1CS(=O)(=O)N(Cc2ccc(F)cc2)c2ccccc21	/	-22.6%	-27.9%	/	/
CC(/C=C/c1ccccc1)=N\Nc1nc2c(c(=O)[nH]c(=O)n2C)n1CCO	6.5%	-16.0%	-10.7%	-7.4%	-4.1%
Cc1cc(=O)n2[nH]c(-c3ccc(C(C)(C)C)cc3)cc2n1	0.0%	20.6µM*	18.4µM*	?	22.4µM*
O=C(Cn1nnc2ccccc2c1=O)NCc1ccco1	0.0%	-10.8%	-27.8%	17.1%	10.1%
COc1ccc(N2CCN(CCOc3ccc4c(C)cc(=O)oc4c3)CC2)cc1	2.6%	2.2%	-5.3%	19.0%	-18.4%
CCOC(=O)c1ccc(NC(=O)CC2OCCN(CC)C2=O)cc1 (stereo not given)	-2.2%	13µM*	18.4µM*	20µM*	?
COc1ccc(CNC(=O)CCCn2nc(C)c3c(C)n(-c4ccc(C)cc4)nc3c2=O)cc1	-0.3%	9.2µM*	?	5.4%	-0.4%
CCOC(=O)c1cc2c(nc1N)CC(C)(C)OC2	1.1%	-0.5%	-13.8%	?	23.4%
CC1CCCC(NC(=O)NC(=O)CCl)C1C (stereo not given)	-4.5%	3.66µM*	3.66µM*	3.16µM*	5.01µM*
SMILES	TDP1 block	TDP1 cell noCPT	DT40 TDP1 CPT	RORg inh	VP16 counter
CCOc1ccc(C(=O)c2ccc(OC)c(O)c2O)cc1	10.2%[56.1 µM]	?	20.6µM*	-1.9%	-1.4%
O=C(COC(=O)c1cc(-c2ccccc2)nc2ccccc12)c1ccc(Br)cc1	3.2%	?	?	/	/
CCOCCCNC(=O)c1ccc(Cn2c(=O)c3cccn3c3cccnc32)cc1	7.7%	?	?	/	/
O=C(Nc1nnc(-c2ccncc2)s1)Nc1ccccc1F	0.0%	?	?	6.6%	-2.6%
Cc1ccc(/C=N/Nc2nnc(Cl)c3ccccc23)cc1	8.9%	20.6µM*	23.1µM*	3.16µM*	12.6µM*
CC1CCCCC12NC(=O)N(CC(=O)Nc1ccccc1-c1ccccc1)C2=O (stereo not given)	2.6%	0.8%	-6.3%	2.2%	?
O=C(c1ccc(Oc2ccc(C(F)(F)F)cc2[N+](=O)[O-])cc1)N1CCOCC1	-2.2%	14.6µM*	?	?	-1.6%
CCOCC(=O)NC1CCc2cc(OC)c(OC)c(OC)c2-c2ccc(SC)c(=O)cc21 (stereo not given)	/	0.164µM*	0.0146µM*	/	/
FC(F)(F)c1cccc(NC(=S)N2CCN(c3cccc(C(F)(F)F)c3)CC2)c1	-7.3%	14.6µM*	?	11.2µM*	-21.3%
CCN(CC)c1ccc(/C=C/c2nccc3ccccc23)cc1	/	12.6µM*	?	/	/
N#Cc1ccccc1OCC(=O)NNC(=O)c1ccncc1	1.0%	6.8%	-3.2%	/	/
Cc1nn(C(=O)COc2ccccc2)c(C)c1Sc1ccccc1	/	-16.6%	-13.6%	/	/
COCCNC(=O)C1(C)CCCN(Cc2cccc(OC(=O)c3ccccc3)c2)C1 (stereo not given)	/	-23.4%	?	/	/
Cc1ccc(CCN2CC(C(=O)NCCCN3CCCCC3)CC2=O)cc1 (stereo not given)	1.6%	12.6%	2.5%	-5.7%	-3.0%
Cc1oc(-c2ccc3c(c2)OCCO3)cc1C(=O)O	10.5%	?	?	0.891µM*	1.41µM*
Cc1ccc2[nH]c(=O)c(CN(Cc3ccccc3Cl)C(=O)N3CCOCC3)cc2c1	9.5%	20.6µM*	?	20.0%	8.1%
COc1cccc(-n2c(=O)c3sccc3n(CC(=O)NC3CCCC3)c2=O)c1	11.7%	-1.4%	-7.0%	-2.6%	-0.4%
COc1cnn(-c2ccc(C)cc2)c(=O)c1SCc1ccccc1	5.2%	?	-29.1%	0.8%	-8.5%
CCOC(=O)Cn1c(=O)n(Cc2ccco2)c(=O)c2ccc(C(=O)NCCc3ccccc3)cc21	6.8%	23.1µM*	18.4µM*	?	-16.6%
Cc1ccc(Cl)cc1N1CCN(CCCNc2ncnc3onc(-c4ccc(Cl)cc4)c23)CC1	3.8%	?	?	/	/
